According to the supplement of paper PMC4166925:
± gives the standard deviation of the averaged measurements. In all, about 33,000 sequences were measured (“E-score (dimensionless, -0.5 to 0.5)”: median about -0.046, highest 2% from about 0.36 on). This excerpt belongs to a sample that is enriched for the highest values.

System: T1, SpTbr T-box DNA-binding domain (GST fusion)
T1 sequence: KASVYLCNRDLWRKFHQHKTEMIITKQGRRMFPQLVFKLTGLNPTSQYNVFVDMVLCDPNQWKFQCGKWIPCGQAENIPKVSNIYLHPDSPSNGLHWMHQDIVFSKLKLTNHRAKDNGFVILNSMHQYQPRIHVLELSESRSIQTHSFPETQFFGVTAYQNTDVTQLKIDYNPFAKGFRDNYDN
Assay: PBM E-score of 8-mer (E-score (dimensionless, -0.5 to 0.5)); Tbr is Tbrain of the sea star Patiria miniata (Pm) or the sea urchin Strongylocentrotus purpuratus (Sp); higher = stronger binding preference
Settings: the construct has about 5 more residues each side
Description: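 Universal protein-binding microarray (Agilent AMADID 016060, 60-bp probes with a 35-bp variable region) incubated with 200 nM GST-fused Strongylocentrotus purpuratus Tbr T-box DNA-binding domain (residues 362-554) in PBS pH 7.5. Scored for every ungapped 8-mer (given with its reverse complement) as E-score (range -0.5 to 0.5; >0.45 counts as bound) and Z-score of median probe intensity. Two replicate arrays (datasets 1 and 2).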
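Further: protein at 200 nM in PBS on universal double-stranded arrays.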

| Sequence | PBM E-score of 8-mer |
| --- | --- |
| CTGCGATA | 0.0968 ± 0.04 |
| AGGTGTTG | 0.482 ± 0.0055 |
| CCTCGCGA | 0.306 ± 0.0057 |
| GCAGGTCA | 0.036 ± 0.077 |
| CACCTTTC | 0.379 ± 0.024 |
| AGCTAGCG | 0.0935 ± 0.042 |
| GTCACAGA | 0.0552 ± 0.0087 |
| ATGTGCCG | 0.175 ± 0.032 |
| GGCGAACC | -0.141 ± 0.05 |
| CCTCGCAC | 0.396 ± 0.032 |
| AGGCTAAT | -0.255 ± 0.1 |
| CCACATCC | -0.0299 ± 0.14 |
| ACTCTTAT | -0.0294 ± 0.038 |
| AGTGAACA | 0.175 ± 0.0043 |
| ATGCCTGC | -0.295 ± 0.061 |
| ACACTTTA | 0.324 ± 0.043 |
| GGAGGTCA | 0.0169 ± 0.067 |
| ATCTCAAC | 0.00654 ± 0.026 |
| GTCGCGTA | 0.0514 ± 0.011 |
| AAGGGAGA | -0.13 ± 0.033 |
| ATGACAAA | -0.0554 ± 0.028 |
| CGCTACAA | 0.107 ± 0.069 |
| AGTGCCCC | -0.185 ± 0.025 |
| AGATCCAT | -0.205 ± 0.039 |
| TGAGCGCA | 0.00286 ± 0.049 |

| Sequence | PBM E-score of 8-mer |
| --- | --- |
| ACGATGGA | -0.0806 ± 0.066 |
| AAGGGTAT | -0.121 ± 0.02 |
| AAGTGTTA | 0.451 ± 0.00073 |
| CTCGGGAC | -0.118 ± 0.062 |
| GCTTGCGA | 0.16 ± 0.0045 |
| AAAGTGTC | 0.39331 ± 0.00039 |
| CACCACCA | 0.145 ± 0.0054 |
| CGGCGCGA | 0.3178 ± 0.00058 |
| ACTAAGCC | -0.223 ± 0.02 |
| AAACAGCT | 0.0803 ± 0.013 |
| AGTGCCAC | 0.25 ± 0.013 |
| AGGGTGCC | 0.267 ± 0.013 |
| AACACCAC | 0.344 ± 0.015 |
| CGATACAG | -0.0251 ± 0.13 |
| CACCTCGG | 0.402 ± 0.0072 |
| TCCGCGAA | 0.2876 ± 0.00083 |
| GCTGCCAA | 0.0847 ± 0.029 |
| ATGCTCCG | -0.0668 ± 0.061 |
| CGCACAGC | 0.122 ± 0.012 |
| CGCACCGC | 0.228 ± 0.031 |
| CCGCAGAC | -0.143 ± 0.042 |
| ATGCGTGA | 0.374 ± 0.0053 |
| GGAGGTGA | 0.374 ± 0.035 |
| AACCACGT | -0.161 ± 0.017 |
| AAACTTGC | 0.102 ± 0.0067 |

| Sequence | PBM E-score of 8-mer |
| --- | --- |
| ACCGACAA | -0.0797 ± 0.034 |
| CTCGCAAG | 0.204 ± 0.032 |
| AACCTTGG | -0.0793 ± 0.032 |
| CATATCGA | -0.154 ± 0.056 |
| ATTACACC | 0.358 ± 0.057 |
| AGTGACAG | 0.3301 ± 0.0022 |
| ATTGAGGG | -0.243 ± 0.003 |
| AACAGAGT | -0.0053 ± 0.1 |
| CTAGTTTC | -0.105 ± 0.053 |
| GCGGGTGA | 0.261 ± 0.03 |
| CACGTGTC | 0.391 ± 0.014 |
| GTGTGTCA | 0.346 ± 0.0092 |
| CATTCGCC | -0.147 ± 0.039 |
| AGTGCTAG | 0.265 ± 0.049 |
| AGTGTTGA | 0.351 ± 0.006 |
| CGTTGACA | 0.414 ± 0.0098 |
| GTGTGTGA | 0.4221 ± 0.003 |
| ACGTGGGC | -0.0975 ± 0.06 |
| CGCGCCTA | 0.356 ± 0.037 |
| TTGTCAAA | 0.0897 ± 0.09 |
| GTAGCTTA | -0.0295 ± 0.0053 |
| CGGTGTTA | 0.3373 ± 0.0021 |
| ATGTGACC | 0.169 ± 0.046 |
| AGGTGCGC | 0.3101 ± 0.0015 |
| AAATAGCG | 0.169 ± 0.013 |

| Sequence | PBM E-score of 8-mer |
| --- | --- |
| ACGTTAAC | 0.255 ± 0.013 |
| ACCTCACC | 0.224 ± 0.017 |
| GCTGTTCC | -0.0355 ± 0.05 |
| CCAGCACC | 0.216 ± 0.04 |
| AGGTTTGC | -0.0997 ± 0.11 |
| CGCGCGAC | 0.284 ± 0.015 |
| ACGCGCCA | 0.201 ± 0.019 |
| TGCACCCA | -0.00634 ± 0.056 |
| AGTCCATA | -0.295 ± 0.063 |
| CGGAGACA | -0.0395 ± 0.021 |
| AGGTGTGG | 0.486 ± 0.0081 |
| GCTGAGAA | 0.26 ± 0.048 |
| CATAAAGA | -0.0483 ± 0.0071 |
| GCCAGGCC | -0.217 ± 0.036 |
| GCCGACCC | -0.201 ± 0.12 |
| CGTGACGA | 0.311 ± 0.029 |
| CACCATAC | -0.065 ± 0.011 |
| ACAAGGTC | 0.202 ± 0.026 |
| ATGACCTA | -0.132 ± 0.046 |
| GGTTATCA | 0.0778 ± 0.034 |
| AAGCTTAC | -0.128 ± 0.056 |
| AACCTTCC | -0.169 ± 0.048 |
| AGGCGACG | 0.301 ± 0.066 |
| CTCACCTA | 0.385 ± 0.014 |
| AGCGCGAA | 0.405 ± 0.019 |

| Sequence | PBM E-score of 8-mer |
| --- | --- |
| GACTTATA | 0.0117 ± 0.031 |
| CGGTGTAA | 0.216 ± 0.014 |
| CCAGCGCG | 0.0431 ± 0.073 |
| ACTGCGAG | 0.17 ± 0.033 |
| AAGCAAGG | -0.0863 ± 0.017 |
| GCCACCCA | 0.0264 ± 0.086 |
| GTTGTCAA | 0.3671 ± 0.0033 |
| GCTCATAC | -0.0299 ± 0.01 |
| TACTCACA | 0.371 ± 0.0028 |
| ATTCTACA | -0.0365 ± 0.019 |
| AGGAGGTA | -0.0388 ± 0.051 |
| CTGTTGGA | 0.0702 ± 0.044 |
| GCCCAATA | -0.142 ± 0.1 |
| AACACCGG | 0.118 ± 0.015 |
| AGCTAACG | 0.236 ± 0.016 |
| CGATAGTA | -0.122 ± 0.091 |
| AATAGCCC | -0.194 ± 0.016 |
| GACAATGA | 0.176 ± 0.0013 |
| TGTGAAAA | 0.394 ± 0.048 |
| AGGTGCGG | 0.429 ± 0.025 |
| AACGCCAT | 0.199 ± 0.029 |
| ATGGTGGC | 0.274 ± 0.028 |
| ACTCGCAC | 0.394 ± 0.035 |
| ACACCCTA | 0.371 ± 0.01 |
| GAGCAAGA | -0.187 ± 0.011 |

| Sequence | PBM E-score of 8-mer |
| --- | --- |
| AGTGAGGA | 0.246 ± 0.028 |
| GCCCAAGC | -0.24 ± 0.0088 |
| ACACTTGA | 0.347 ± 0.0096 |
| AAATGTGT | 0.435 ± 0.0081 |
| AACCTCTA | -0.187 ± 0.065 |
| CACCTACG | 0.373 ± 0.0055 |
| AGCACCCG | 0.257 ± 0.011 |
| CTGTGTGC | 0.000685 ± 0.012 |
| CAACTCTG | 0.225 ± 0.013 |
| CGCAGAGA | -0.217 ± 0.082 |
| GACAATCC | 0.0693 ± 0.021 |
| AGTGACAC | 0.435 ± 0.0092 |
| CGTGAAAA | 0.329 ± 0.069 |
| GGTGGCAA | 0.4 ± 0.011 |
| TACACATA | 0.168 ± 0.022 |
| AAGAGGTA | -0.272 ± 0.035 |
| TCACACAA | 0.435 ± 0.0069 |
| ACGAGAAC | 0.186 ± 0.0072 |
| CTCGCATC | 0.129 ± 0.052 |
| CGTGATAA | 0.27 ± 0.036 |
| ATTGTGAA | 0.317 ± 0.067 |
| CACCTCCA | 0.3876 ± 0.00048 |
| GATGACCC | 0.12 ± 0.0038 |
| CACACTTC | 0.4456 ± 0.0039 |
| ATGTTATA | -0.0933 ± 0.013 |

| Sequence | PBM E-score of 8-mer |
| --- | --- |
| ACACCTAA | 0.4637 ± 0.0015 |
| GTAGAGAC | -0.094 ± 0.029 |
| ACACCTAG | 0.444 ± 0.0087 |
| CAGATAGA | -0.131 ± 0.025 |
| CTTGCCAA | 0.153 ± 0.021 |
| ACGCGAAC | 0.276 ± 0.003 |
| CATGTGAG | 0.137 ± 0.0055 |
| GTCAACAC | 0.434 ± 0.0065 |
| CGAGGTGA | 0.418 ± 0.01 |
| AGTGTTAG | 0.3895 ± 0.00056 |
| CACCTTCG | 0.396 ± 0.017 |
| GACAACTC | 0.252 ± 0.019 |
| AACTGCTC | 0.00139 ± 0.031 |
| TGTGCTAA | 0.26 ± 0.011 |
| CCCAACTA | -0.164 ± 0.083 |
| GAGCTTCC | -0.129 ± 0.05 |
| ACACTTCA | 0.412 ± 0.0084 |
| GGTGCTAA | 0.4658 ± 0.00059 |
| ATGTGAGG | 0.28 ± 0.041 |
| CAACCCAG | -0.2068 ± 0.00038 |
| GTCGCAAA | 0.0958 ± 0.038 |
| CGGTGTTC | -0.0703 ± 0.07 |
| AGCGAAAG | -0.123 ± 0.022 |
| AAGGTGTG | 0.4816 ± 0.0018 |
